Assay results published in PubChem BioAssay (NCI).
About 79,000 compounds went through this panel and 15% of them were active in at least one assay; those are over-represented in the sample as a whole. Activity calls are given as the source filed them. Rule as the data show it: active = growth inhibition above about 70%; inactive = the rest.

What was measured:
[1] = NCI Yeast Anticancer Drug Screen. Data for the rad52 strain (AID 147);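 also: 0% = growth of vehicle-treated control cultures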; settings: S. cerevisiae rad52 mutant growth inhibition, stronger effect = higher value
Outline: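 Read-out: growth inhibition versus vehicle-treated controls. Cells were a DNA repair-deficient yeast strain treated with compounds.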

[2] = NCI Yeast Anticancer Drug Screen. Data for the wt1 strain (AID 149);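 also: 0% = growth of vehicle-treated wt1 cultures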; settings: S. cerevisiae wt1 strain (SPY 50644) growth inhibition, stronger effect = higher value
Outline: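 Vehicle-normalised growth inhibition; strain wt1; compound exposure.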

[3] = NCI Yeast Anticancer Drug Screen. Data for the rad50EPP+ strain (AID 151);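 also: 0% = growth of vehicle-treated control cultures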; settings: S. cerevisiae rad50 mutant strain, stronger effect = higher value
Outline: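 Growth inhibition read against vehicle controls in rad50EPP+ yeast, a strain altered in DNA damage repair, after compound exposure.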

[4] = NCI Yeast Anticancer Drug Screen. Data for the mgt1 strain (AID 153); settings: S. cerevisiae mgt1 mutant growth inhibition, stronger effect = higher value
Outline: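 mgt1 yeast grown with test compound; read-out is growth inhibition versus vehicle-treated cultures.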

[5] = NCI Yeast Anticancer Drug Screen. Data for the rad50 strain (AID 155);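 also: 0% = growth of vehicle-only cultures of the same strain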; settings: S. cerevisiae rad50 strain growth inhibition, stronger effect = higher value
Outline: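 A DNA repair-deficient yeast mutant serves as the test organism; compound-induced growth inhibition is calculated against vehicle-treated cells.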

[6] = NCI Yeast Anticancer Drug Screen. Data for the mec2-1 strain (AID 157); settings: S. cerevisiae mec2-1 strain, stronger effect = higher value
Outline: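 Yeast mec2-1 mutant treated with compound. Readout: growth inhibition vs vehicle controls.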

[7] = NCI Yeast Anticancer Drug Screen. Data for the rad14 strain (AID 159);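 also: 0% = growth of vehicle-treated control cultures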; settings: S. cerevisiae rad14 strain growth inhibition, stronger effect = higher value
Outline: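 Vehicle-treated cultures served as the baseline for growth inhibition of a DNA repair-mutant yeast strain exposed to each compound.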

[8] = NCI Yeast Anticancer Drug Screen. Data for the sgs1 mgt1 strain (AID 161);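 also: 0% = growth of cultures given vehicle only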; settings: S. cerevisiae sgs1 mgt1 strain, stronger effect = higher value
Outline: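 Mutant yeast exposed to compound; growth scored against vehicle-only wells.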

[9] = NCI Yeast Anticancer Drug Screen. Data for the CLN2oe strain (AID 163);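 also: 0% = growth of vehicle-only control cultures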; settings: S. cerevisiae CLN2oe strain, stronger effect = higher value
Outline: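 Read-out: yeast growth inhibition, expressed relative to vehicle-only controls. The strain bears an engineered cell-cycle alteration.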

[10] = NCI Yeast Anticancer Drug Screen. Data for the cln2 rad14 strain (AID 165);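 also: 0% = growth equal to vehicle treated cultures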; settings: S. cerevisiae cln2 rad14 strain, stronger effect = higher value
Outline: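 cln2 rad14 yeast strain; compound exposure; growth inhibition read vs vehicle controls.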

[11] = NCI Yeast Anticancer Drug Screen. Data for the bub3 strain (AID 167); settings: S. cerevisiae bub3 mutant strain, stronger effect = higher value
Outline: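 Inhibition values come from growth of compound-treated mutant yeast normalised to vehicle-treated controls.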

[12] = NCI Yeast Anticancer Drug Screen. Data for the wt2 strain (AID 169);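 also: 0% = growth of vehicle-treated yeast cultures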; settings: S. cerevisiae wt2 strain growth inhibition, stronger effect = higher value
Outline: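 Read-out: growth inhibition versus vehicle-treated control cultures after compound exposure of the yeast strain.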

[13] = NCI Yeast Anticancer Drug Screen. Data for the mlh1 strain (AID 171);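 also: 0% = growth of vehicle-treated control cultures of the same strain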; settings: S. cerevisiae mlh1 strain growth inhibition, stronger effect = higher value
Outline: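 Read-out: growth inhibition versus vehicle controls. Strain: engineered yeast with a defined DNA repair or cell cycle defect, compound-treated.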

[14] = NCI Yeast Anticancer Drug Screen. Data for the sgs1 strain (AID 173);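 also: 0% = growth of vehicle-only control cultures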; settings: S. cerevisiae sgs1 mutant, stronger effect = higher value
Outline: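 Read-out: yeast growth inhibition relative to vehicle controls, following compound exposure of a strain with a defined DNA repair/cell cycle alteration.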

[15] = NCI Yeast Anticancer Drug Screen. Data for the mlh1 rad18 strain (AID 175); settings: S. cerevisiae mlh1 rad18 strain growth inhibition, stronger effect = higher value
Outline: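 Yeast w/ defined DNA-repair lesions; compound exposure; growth vs vehicle controls → % inhibition.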

[16] = NCI Yeast Anticancer Drug Screen. Data for the rad18 strain (AID 177); settings: S. cerevisiae rad18 mutant growth inhibition, stronger effect = higher value
Outline: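 Readout: growth inhibition vs vehicle controls. Cells: genetically altered yeast strain, DNA repair defect.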

[17] = at 5.0 µM (retest, dose inferred, filed as 0.5)
[18] = at 50.0 µM (retest, dose inferred, filed as 5.0)

Measured: growth inhibition

CCCCN(CCCC)CC(C(C)=O)C(c1ccccc1)c1c(O)c2ccccc2oc1=O (stereo unspecified)
active: [5]; at 50.0 µM 71.3% | [8]; at 50.0 µM 84.2% | [10]; at 50.0 µM 81.5% | [11]; at 50.0 µM 74.5% | [15]; at 50.0 µM 76.8%
inactive: [1]; at 1.2 µM 2% | [1]; at 3.7 µM 3% | [1]; at 11.0 µM 2% | [1]; at 33.0 µM 3% | [1]; at 100.0 µM 2% | [2]; at 1.2 µM 0% | [2]; at 3.7 µM -1% | [2]; at 11.0 µM -1% | [2]; at 33.0 µM -3% | [2]; at 100.0 µM -4% | [3]; at 1.2 µM -7% | [3]; at 3.7 µM -5% | [3]; at 11.0 µM -6% | [3]; at 33.0 µM -8% | [3]; at 100.0 µM -3% | [4]; at 1.2 µM 1% | [4]; at 3.7 µM 2% | [4]; at 11.0 µM 3% | [4]; at 33.0 µM 0% | [4]; at 100.0 µM -1% | [5]; at 1.2 µM 2% | [5]; at 3.7 µM 2% | [5]; [17] 22% | [5]; at 11.0 µM 4% | [5]; at 33.0 µM 3% | [5]; [18] 22% | [5]; at 100.0 µM 1% | [6]; at 1.2 µM 3% | [6]; at 3.7 µM 2% | [6]; [17] 25% | [6]; at 11.0 µM -1% | [6]; at 33.0 µM -1% | [6]; [18] 25% | [6]; at 50.0 µM 69.6% | [6]; at 100.0 µM 5% | [7]; at 1.2 µM 5% | [7]; at 3.7 µM 3% | [7]; at 11.0 µM 2% | [7]; at 33.0 µM -2% | [7]; at 100.0 µM -24% | [8]; [17] 10% | [8]; [18] 10% | [9]; at 1.2 µM 1% | [9]; at 3.7 µM 6% | [9]; at 11.0 µM 5% | [9]; at 33.0 µM -2% | [9]; at 100.0 µM -3% | [10]; [17] 51% | [10]; [18] 51% | [11]; at 1.2 µM 4% | [11]; at 3.7 µM 2% | [11]; [17] 4% | [11]; at 11.0 µM 15% | [11]; at 33.0 µM 22% | [11]; [18] 4% | [11]; at 100.0 µM 6% | [12]; at 1.2 µM 0% | [12]; at 3.7 µM -1% | [12]; at 11.0 µM 0% | [12]; at 33.0 µM -1% | [12]; at 100.0 µM 4% | [13]; at 1.2 µM 0% | [13]; at 3.7 µM -2% | [13]; at 11.0 µM -2% | [13]; at 33.0 µM 1% | [13]; at 100.0 µM -28% | [14]; at 1.2 µM -4% | [14]; at 3.7 µM -6% | [14]; at 11.0 µM -7% | [14]; at 33.0 µM -4% | [14]; at 100.0 µM 9% | [15]; [17] 22% | [15]; [18] 22% | [16]; at 1.2 µM -3% | [16]; at 3.7 µM -9% | [16]; at 11.0 µM -10% | [16]; at 33.0 µM -12% | [16]; at 100.0 µM -8%

O=C(COc1ccc(Cl)cc1Cl)NO
inactive: [1]; at 1.2 µM -5% | [1]; at 3.7 µM 0% | [1]; at 11.0 µM 8% | [1]; at 33.0 µM 28% | [1]; at 100.0 µM 69% | [2]; at 1.2 µM -6% | [2]; at 3.7 µM -7% | [2]; at 11.0 µM -10% | [2]; at 33.0 µM -1% | [2]; at 100.0 µM 66% | [3]; at 1.2 µM -5% | [3]; at 3.7 µM 0% | [3]; at 11.0 µM 12% | [3]; at 33.0 µM 35% | [4]; at 1.2 µM -5% | [4]; at 3.7 µM -5% | [4]; at 11.0 µM -5% | [4]; at 33.0 µM 4% | [4]; at 100.0 µM 58% | [5]; at 1.2 µM -4% | [5]; at 3.7 µM -4% | [5]; [17] -138% | [5]; at 11.0 µM 10% | [5]; at 33.0 µM 50% | [5]; [18] 46% | [6]; at 1.2 µM 1% | [6]; at 3.7 µM -1% | [6]; [17] -46% | [6]; at 11.0 µM 11% | [6]; at 33.0 µM 43% | [6]; [18] -14% | [7]; at 1.2 µM -1% | [7]; at 3.7 µM 3% | [7]; at 11.0 µM 7% | [7]; at 33.0 µM 46% | [8]; [17] -58% | [8]; [18] 15% | [8]; at 50.0 µM 59.1% | [9]; at 1.2 µM -3% | [9]; at 3.7 µM -2% | [9]; at 11.0 µM 1% | [9]; at 33.0 µM 14% | [9]; at 100.0 µM 63% | [10]; [17] -60% | [10]; [18] -22% | [10]; at 50.0 µM 30.5% | [11]; at 1.2 µM -9% | [11]; at 3.7 µM -9% | [11]; [17] -67% | [11]; at 11.0 µM 2% | [11]; at 33.0 µM 24% | [11]; [18] 10% | [12]; at 1.2 µM -3% | [12]; at 3.7 µM -2% | [12]; at 11.0 µM -4% | [12]; at 33.0 µM -1% | [12]; at 100.0 µM 50% | [13]; at 1.2 µM 5% | [13]; at 3.7 µM -9% | [13]; at 11.0 µM -2% | [13]; at 33.0 µM 9% | [13]; at 100.0 µM 65% | [14]; at 1.2 µM -3% | [14]; at 3.7 µM 1% | [14]; at 11.0 µM 3% | [14]; at 33.0 µM 48% | [15]; [17] -118% | [15]; [18] -32% | [15]; at 50.0 µM 67.1% | [16]; at 1.2 µM -3% | [16]; at 3.7 µM 4% | [16]; at 11.0 µM 9% | [16]; at 33.0 µM 19% | [16]; at 100.0 µM 66%
active: [3]; at 100.0 µM 79% | [5]; at 50.0 µM 96.5% | [5]; at 100.0 µM 77% | [6]; at 50.0 µM 98.4% | [6]; at 100.0 µM 98% | [7]; at 100.0 µM 98% | [11]; at 50.0 µM 88% | [11]; at 100.0 µM 74% | [14]; at 100.0 µM 98%

CCOC(=O)C1=C(C(=O)OCC)C2(c3ccccc3)N(O1)c1ccccc1C2(C)C (stereo unspecified)
inactive: [1]; at 1.2 µM -3% | [1]; at 3.7 µM -2% | [1]; at 11.0 µM 0% | [1]; at 33.0 µM 3% | [2]; at 1.2 µM -2% | [2]; at 3.7 µM -5% | [2]; at 11.0 µM -4% | [2]; at 33.0 µM -1% | [2]; at 100.0 µM 54% | [3]; at 1.2 µM -6% | [3]; at 3.7 µM -7% | [3]; at 11.0 µM -5% | [3]; at 33.0 µM -6% | [3]; at 100.0 µM 15% | [4]; at 1.2 µM -1% | [4]; at 3.7 µM 0% | [4]; at 11.0 µM -1% | [4]; at 33.0 µM -3% | [5]; at 1.2 µM -1% | [5]; at 3.7 µM -2% | [5]; [17] 54% | [5]; at 11.0 µM -3% | [5]; at 33.0 µM -1% | [5]; [18] 54% | [5]; at 50.0 µM 63% | [5]; at 100.0 µM 67% | [6]; at 1.2 µM -3% | [6]; at 3.7 µM -3% | [6]; [17] 35% | [6]; at 11.0 µM -5% | [6]; at 33.0 µM -7% | [6]; [18] 35% | [6]; at 50.0 µM 27.5% | [7]; at 1.2 µM 0% | [7]; at 3.7 µM -4% | [7]; at 11.0 µM -3% | [7]; at 33.0 µM -8% | [7]; at 100.0 µM 62% | [9]; at 1.2 µM -4% | [9]; at 3.7 µM -2% | [9]; at 11.0 µM -4% | [9]; at 33.0 µM -5% | [10]; [17] 6% | [10]; [18] 6% | [10]; at 50.0 µM 43.3% | [11]; at 1.2 µM -6% | [11]; at 3.7 µM -5% | [11]; [17] 31% | [11]; at 11.0 µM 8% | [11]; at 33.0 µM 13% | [11]; [18] 31% | [11]; at 50.0 µM 44.4%
active: [1]; at 100.0 µM 71% | [4]; at 100.0 µM 78% | [6]; at 100.0 µM 74% | [8]; [17] 71% | [8]; [18] 71% | [8]; at 50.0 µM 79.8% | [9]; at 100.0 µM 79% | [11]; at 100.0 µM 77%
